Assay results: PubChem BioAssay (NCI)
Compounds without any hit were thinned out: in the full panel of roughly 83,000, 20% have a hit.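 In brief: 96-well plates, 48 h treatment, single concentration, percent growth endpoint.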 Values without a mark were called inactive. Calls of active or inactive are those of the source. How the source made its calls: active means growth percent below 10; inactive means the rest.

Key:
Test in all cases: NCI-60 one-dose screen, 48 h (100 = growth as untreated, 0 = no growth, -100 = all killed)
Conditions in all cases: 10 µM unless noted
SR leukemia = tested on: SR leukemia
OVCAR-8 ovarian = tested on: OVCAR-8 ovarian
OVCAR-5 ovarian = tested on: OVCAR-5 ovarian
SK-OV-3 ovarian = tested on: SK-OV-3 ovarian
IGROV1 ovarian = tested on: IGROV1 ovarian
OVCAR-3 ovarian = tested on: OVCAR-3 ovarian
HS 578T breast = tested on: HS 578T breast
NCI/ADR-RES ovarian = tested on: NCI/ADR-RES ovarian
T-47D breast = tested on: T-47D breast
MDA-MB-435 melanoma = tested on: MDA-MB-435 melanoma
SW-620 colon = tested on: SW-620 colon
MCF7 breast = tested on: MCF7 breast
HCT-116 colon = tested on: HCT-116 colon
HCC-2998 colon = tested on: HCC-2998 colon
KM12 colon = tested on: KM12 colon
OVCAR-4 ovarian = tested on: OVCAR-4 ovarian
BT-549 breast = tested on: BT-549 breast
RPMI-8226 leukemia = tested on: RPMI-8226 leukemia

Compound | growth (SR leukemia) | growth (OVCAR-8 ovarian) | growth (OVCAR-5 ovarian) | growth (SK-OV-3 ovarian) | growth (IGROV1 ovarian) | growth (OVCAR-3 ovarian) | growth (HS 578T breast) | growth (NCI/ADR-RES ovarian) | growth (T-47D breast) | growth (MDA-MB-435 melanoma) | growth (SW-620 colon) | growth (MCF7 breast) | growth (HCT-116 colon) | growth (HCC-2998 colon) | growth (KM12 colon) | growth (OVCAR-4 ovarian) | growth (BT-549 breast) | growth (RPMI-8226 leukemia)
COC1=CC(c2ccc[nH]2)=N/C1=C\c1[nH]c(C)c(C(=O)OCCn2cc(CCC[C@@H]3Cc4cc(O)ccc4C4CC[C@]5(C)[C@@H](O)CC[C@H]5C43)nn2)c1C (stereo partly drawn) | 23.8% | 96.3% | 88.9% | 92.4% | 95.7% | 85.5% | 65.1% | 83.2% | 102% | 80% | 56.3% | 96% | 81.6% | 85.7% | 66.9% | – | – | –
N=C(N)c1ccc(-c2ccc(-c3ccc(Cl)c(Cl)c3)o2)nc1 | 1.79% (active) | -16.1% (active) | 39% | – | 22.3% | -80.8% (active) | 94.8% | 32.2% | 85.9% | -52.1% (active) | -69.8% (active) | -76.8% (active) | -57.8% (active) | 77.8% | -15% (active) | -68.4% (active) | 94.9% | –
CN1C(=O)CCC(N2C(=O)c3cccc(NCCOCCOCCNC(=O)c4cc5c(o4)C(=O)c4ccccc4C5=O)c3C2=O)C1=O (stereo not drawn) | 7.99% (active) | 2.72% (active) | -85.5% (active) | – | -20.1% (active) | -44.7% (active) | -22.8% (active) | 45.1% | 11.1% | -94.6% (active) | -3.3% (active) | -65% (active) | -21.9% (active) | -62.2% (active) | -11.8% (active) | -95.3% (active) | -95.4% (active) | –
Cc1[nH]c(-c2nc3ccccc3[nH]2)c(C)c1C(=O)N1CCc2sccc2C1 | 97.7% | 91.2% | 83.5% | – | 98.5% | 95% | – | 93.2% | 72.9% | 94.9% | 89% | 90.2% | 92.6% | 110% | 97.6% | 83.3% | 94.1% | –
COc1cc2cc(Oc3ccc(NC(=O)Nc4cc(C(F)(F)F)cc(C(F)(F)F)c4)cc3)c(C)nc2cc1OCCN1CCCCC1 | -29.5% (active) | -48.1% (active) | -65.9% (active) | – | -78.4% (active) | -91.4% (active) | -44.1% (active) | -66.9% (active) | -39.7% (active) | -94.4% (active) | -84.4% (active) | -84.8% (active) | -76.8% (active) | -94.5% (active) | – | -90.6% (active) | 94.3% | –
CCn1c(Sc2nnc(NC(=O)CSC(=S)N3CCCCC3)s2)nc2c1c(=O)n(C)c(=O)n2C | 44.8% | 92.8% | 93.6% | – | 78.5% | 56.5% | – | 42.2% | – | 6.74% (active) | 61.8% | 91.9% | 87.7% | 81.9% | 64.2% | 84% | 79.7% | –
O=C(CC12CC3CC(CC(C3)C1)C2)NCCOCCOCCOCCNC(=O)c1cc2c(o1)C(=O)c1ccccc1C2=O | 7.13% (active) | 12.4% | -87.9% (active) | – | -10.8% (active) | -42.9% (active) | -27.2% (active) | -15% (active) | 1.06% (active) | -96.8% (active) | -10.6% (active) | -67.2% (active) | -19.6% (active) | -73.7% (active) | 2.29% (active) | -95.9% (active) | -90.6% (active) | –
NS(=O)(=O)Oc1ccc(-c2sc3cc(O)ccc3c2C(=O)c2ccc(OCCN3CCCCC3)cc2)cc1 | 4.91% (active) | 63.9% | 87.2% | – | 75.6% | 62.6% | 37.8% | 80.4% | 86.6% | -28% (active) | 51.7% | 29.4% | 43.5% | 59.5% | 65.3% | 58.4% | 84.6% | –
COc1ccc(/C=C(\C#N)n2nnc3ccccc32)cc1 | 27% | 19.6% | -13.4% (active) | – | 7.84% (active) | -66.4% (active) | -0.28% (active) | 0.0544% (active) | 50.1% | -40.1% (active) | 12.8% | 9.96% (active) | 4.97% (active) | -2.35% (active) | 1.79% (active) | 35.1% | 21.6% | –
Cc1cc(-c2noc(C(F)(F)F)n2)ccc1N1CCN(c2cc(C(=O)N(C)C)no2)CC1 | 52.9% | 68.1% | 102% | – | 92.1% | 83.9% | 89.1% | 69.5% | 46.6% | 71% | 84.7% | 55.5% | 45.7% | 80.8% | 85.2% | 64.9% | 66.6% | –
O=C(NCCOCCOCCNc1cccc2c1C(=O)N(C1CCCNC1=O)C2=O)c1cc2c(o1)C(=O)c1ccccc1C2=O (stereo not drawn) | 13.3% | 3.33% (active) | -84.5% (active) | – | -15.4% (active) | -25% (active) | -22.2% (active) | 48.6% | 14.9% | -94.1% (active) | -6.93% (active) | -63.3% (active) | 0.0602% (active) | -56.2% (active) | -14.2% (active) | -98.1% (active) | -94.7% (active) | –
N#C/C(=C\c1ccc(Br)cc1)n1nnc2ccccc21 | 11.7% | 17.3% | 7.66% (active) | – | 1.96% (active) | -31.8% (active) | 19.4% | -6.66% (active) | 24% | -38.4% (active) | -19.9% (active) | 14.2% | -44.2% (active) | -30.8% (active) | 1.67% (active) | 6.76% (active) | -1.46% (active) | –
O=C1Nc2ccccc2/C1=N/N=C/c1ccsc1 | 88.6% | 102% | 115% | – | 101% | 103% | 94.4% | 110% | 87% | 105% | 97.8% | 49.5% | 103% | 108% | 102% | 90.4% | 112% | –
O=C1C=CC(=Nc2cc(Br)c(O)c(Br)c2)C=C1 | – | 66.7% | 94.7% | 117% | 72.1% | 32% | 83.8% | 63.9% | 70.7% | 36.1% | 46.4% | 40.1% | 43.5% | 102% | 94.7% | 50.1% | 55.1% | -18.9% (active)
CCNCCNc1cc(-c2cccc(C(F)(F)F)c2)c(C#N)c2nc3ccccc3n12 | – | -39.7% (active) | -79.3% (active) | -97.2% (active) | -74.2% (active) | -86.7% (active) | -48.3% (active) | -55% (active) | -72.4% (active) | -93.3% (active) | -67.3% (active) | -70% (active) | -93.9% (active) | -80.9% (active) | -75.6% (active) | -83% (active) | -64.6% (active) | -29.3% (active)
CN(C)CCCCNc1ccc(NCCCCN(C)C)c2c1C(=O)c1c(O)ccc(O)c1C2=O | – | -73.1% (active) | -86% (active) | 85.6% | -84.5% (active) | 100% | 92% | -68.8% (active) | 97.1% | 92.7% | -72.6% (active) | -81.6% (active) | -66.7% (active) | -86% (active) | -89.3% (active) | 64% | 92% | 53.6%
COc1cccc(-c2nc3sccn3c2-c2ccnc(NCCNS(=O)(=O)c3c(Cl)cccc3Cl)c2)c1 | – | 39% | 90.9% | 89.5% | 57.2% | 70.8% | 87.8% | 36.6% | 6.81% (active) | 50.4% | 74.1% | 58.4% | 48.8% | 99.4% | 46.7% | 59.7% | 30.4% | 15.1%
CN(CCCCCCCCNc1ccnc2ccccc12)Cc1ccc(-c2ccc(-c3ccc(C#N)cc3)s2)cc1 | – | -52.5% (active) | -40.6% (active) | -72.6% (active) | -86.4% (active) | -79.1% (active) | -36.6% (active) | -68.3% (active) | -33.6% (active) | -91.6% (active) | -76.3% (active) | -76.5% (active) | -86.5% (active) | -89.6% (active) | -68.6% (active) | -57.9% (active) | -30.1% (active) | -44.4% (active)
